The values that follow come from article PMC8384837, “Expanding the binding specificity for RNA recognition by a PUF domain”.

What all share (assay): yeast three-hybrid, YBZ-1, SC-Leu-His + 0.5 mM 3-AT, 4 days
What all share (conditions): tags: N-Gal4 AD-HA kept; label: inside an RPR1-promoter hybrid RNA with tandem MS2 sites; ssRNA

The target in one assay is PUM1 PUF domain R8-PKR (Homo sapiens, UniProt Q14671 828-1176, N1122P;Y1123K;Q1126R). The method in brief:
(§1)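 Each repeat of the Pumilio-1 PUF domain was randomized at its three base-contacting residues, and these libraries were co-expressed from a centromeric plasmid with matching RNA elements in strain YBZ-1. After four days on SC-Leu (input) or SC-Leu-His + 0.5 mM 3-AT (selection), the repeat regions were PCR-amplified and Illumina-sequenced. The interaction score compares variant frequency between input and selection as a log change, computed in log2 with a pseudocount of 1 for absent variants.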

The next assay has as its target PUM1 PUF domain R8-GWR (Homo sapiens, UniProt Q14671 828-1176, N1122G;Y1123W;Q1126R). A digest of the protocol:
as §1

The next assay has as its target PUM1 PUF domain R5-LNR (Homo sapiens, UniProt Q14671 828-1176, C1007L;R1008N;Q1011R). The method in brief:
as §1

The next assay concerns the target PUM1 PUF domain R5-IHE (Homo sapiens, UniProt Q14671 828-1176, C1007I;R1008H;Q1011E). The method in brief:
as §1

A further assay deals with PUM1 PUF domain R3-LWG (Homo sapiens, UniProt Q14671 828-1176, C935L;R936W;Q939G). A digest of the protocol: as §1
A further assay addresses PUM1 PUF domain R3-GYW (Homo sapiens, UniProt Q14671 828-1176, C935G;R936Y;Q939W). The method in brief: as §1
In another assay the target is PUM1 PUF domain R7-QNE (Homo sapiens, UniProt Q14671 828-1176, S1079Q). The method in brief:
as §1

In another assay the target is PUM1 PUF domain R1-ERV (Homo sapiens, UniProt Q14671 828-1176, S863E;Q867V). The method in brief:
as §1

A further assay has as its target PUM1 PUF domain R5-RDR (Homo sapiens, UniProt Q14671 828-1176, C1007R;R1008D;Q1011R). A digest of the protocol:
as §1

The target of a further assay is PUM1 PUF domain R5-QAK (Homo sapiens, UniProt Q14671 828-1176, C1007Q;R1008A;Q1011K). The method in brief:
as §1

On to “GGCUAGAACUAGUGGAUCCCCCGGCGCCCGGCGGCUCGAGCCCGGGUAAGUGUAAAUAGUCUGCAUGCCGCCGGGCGCCAUGCCUGCAGGUCGACUCUAGAAAACAUG”, for which the binding signal with PUM1 PUF domain R8-PKR was 2.74 log2 enrichment (interaction score); in the assay with PUM1 PUF domain R8-GWR, 5.13 log2 enrichment (interaction score); in the assay with PUM1 PUF domain R5-LNR, 1.95 log2 enrichment (interaction score); in the assay with PUM1 PUF domain R5-IHE, 3.04 log2 enrichment (interaction score); with PUM1 PUF domain R3-LWG it was 2.39 log2 enrichment (interaction score); with PUM1 PUF domain R3-GYW, 5.68 log2 enrichment (interaction score). The binding signal in the assay with PUM1 PUF domain R7-QNE is 4.09 log2 enrichment (interaction score).

Regarding “GGCUAGAACUAGUGGAUCCCCCGGCGCCCGGCGGCUCGAGCCCGGGUAAGUGUAAAUCGUCUGCAUGCCGCCGGGCGCCAUGCCUGCAGGUCGACUCUAGAAAACAUG”, the binding signal in the assay with PUM1 PUF domain R1-ERV was 5.04 log2 enrichment (interaction score).

Regarding “GGCUAGAACUAGUGGAUCCCCCGGCGCCCGGCGGCUCGAGCCCGGGUAAGCGUAAAUAGUCUGCAUGCCGCCGGGCGCCAUGCCUGCAGGUCGACUCUAGAAAACAUG”, the binding signal in the assay with PUM1 PUF domain R8-PKR was 3.72 log2 enrichment (interaction score); with PUM1 PUF domain R8-GWR it was 5.66 log2 enrichment (interaction score).

Consider “GGCUAGAACUAGUGGAUCCCCCGGCGCCCGGCGGCUCGAGCCCGGGUAAGUGUGAAUAGUCUGCAUGCCGCCGGGCGCCAUGCCUGCAGGUCGACUCUAGAAAACAUG”, for which the binding signal with PUM1 PUF domain R5-RDR is 2.62 log2 enrichment (interaction score).

Consider “GGCUAGAACUAGUGGAUCCCCCGGCGCCCGGCGGCUCGAGCCCGGGUAAGUGUAAUUAGUCUGCAUGCCGCCGGGCGCCAUGCCUGCAGGUCGACUCUAGAAAACAUG”, for which the binding signal is 3.8 log2 enrichment (interaction score) with PUM1 PUF domain R3-LWG and 2.62 log2 enrichment (interaction score) with PUM1 PUF domain R3-GYW.

Turning to “GGCUAGAACUAGUGGAUCCCCCGGCGCCCGGCGGCUCGAGCCCGGGUAAGUGUAAGUAGUCUGCAUGCCGCCGGGCGCCAUGCCUGCAGGUCGACUCUAGAAAACAUG”, in the assay with PUM1 PUF domain R3-LWG, the binding signal is 6.06 log2 enrichment (interaction score).

As to “GGCUAGAACUAGUGGAUCCCCCGGCGCCCGGCGGCUCGAGCCCGGGUAAGUGUUAAUAGUCUGCAUGCCGCCGGGCGCCAUGCCUGCAGGUCGACUCUAGAAAACAUG”, the results for the binding signal in the assay with PUM1 PUF domain R5-QAK and in the assay with PUM1 PUF domain R5-LNR were 3.34 log2 enrichment (interaction score) and 4.82 log2 enrichment (interaction score), respectively.

Consider “GGCUAGAACUAGUGGAUCCCCCGGCGCCCGGCGGCUCGAGCCCGGGUAAGUGUCAAUAGUCUGCAUGCCGCCGGGCGCCAUGCCUGCAGGUCGACUCUAGAAAACAUG”, for which the binding signal with PUM1 PUF domain R5-RDR is 3.41 log2 enrichment (interaction score).
